Shiga inhibitor: A qHTS for Small Molecule Inhibitors of Shiga Toxin | AID 2315, 2010 | inhibition, % at 38.7 µM | 290,000 tested, 9.2% active | Vero cells, Shiga toxin protein synthesis inhibition reporter; in the data active = inhibition mostly above about 28%, no sharp cut-off; inactive = mostly below about 43%
LASV entry inh: qHTS for Inhibitors of binding or entry into cells for Lassa Virus; Lassa virus pseudotype entry inhibition, cell reporter; Potency, µM (series often up to 37.9 µM), hits mostly inhibitors; 300,000 tested, 1.2% active; calls by dose curve; tested in HEK293 cells; also: nearly all actives have a fitted effect of over 50% in size
Pf growth 96h: Primary qHTS for delayed death inhibitors of the malarial parasite plastid, 96 hour incubation. P. falciparum luciferase reporter growth, 96 h. Potency, µM (top dose mostly 28.7 µM), actives largely listed as inhibitors. 320,000 tested, 6.9% active. AID 504834, 2011
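Cell-based qHTS: luciferase-tagged P. falciparum in erythrocytes (2% hematocrit, 0.05% parasitemia final) incubated with compounds for 96 hours, 37 C, 5% CO2; luciferase detection reagent then added and luminescence measured.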
MARV entry inh: qHTS for inhibitors of binding or entry into cells for Marburg Virus; Marburg virus pseudotyped entry inhibition, cell reporter; Potency, µM (series often up to 37.8 µM), actives largely listed as inhibitors; 300,000 tested, 1.8% active; AID 540276, 2011; calls by dose curve; tested in HEK293 cells
Pf growth 48h: Primary qHTS for delayed death inhibitors of the malarial parasite plastid, 48 hour incubation; Potency, µM (top dose mostly 28.7 µM), most hits filed as inhibitors; P. falciparum luciferase growth in erythrocytes, 48 h; 310,000 tested, 5.9% active
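Erythrocytes infected with P. falciparum carrying an integrated firefly luciferase reporter (2% hematocrit, 0.1% parasitemia final) were exposed to compounds in RPMI 1640 with 0.5% Albumax at 37 C, 5% CO2. Growth inhibition was scored as reduced luminescence.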
Cycloheximide cs: Cycloheximide Counterscreen for Small Molecule Inhibitors of Shiga Toxin; 300,000 tested, 12% active; max response, %; cell reporter, cycloheximide protein synthesis inhibition counterscreen; in the data active = max response mostly above about 13%, no sharp cut-off; inactive = mostly below about 14%; also: read at 38.3 µM for the half of the compounds with a filed dose
A number is an active result. This is a sample that favours compounds with a hit; in the whole collection about 19% have one here. Unless noted, calls follow the shape of the dose curve; as a rule, active = well fitted inhibition curve with a large enough effect; inconclusive = small, poorly fitted or top-dose-only effect, or another doubt; inactive = no such curve, though single readings can be large or run the other way.

How did COc1ccc(CN2C(=O)c3ccccc3C2C(=O)NCCc2ccccc2)c(OC)c1 (stereo not drawn) do in these assays?
Shiga inhibitor: inactive; LASV entry inh: inconclusive; Pf growth 96h: 8.3µM; MARV entry inh: inactive; Pf growth 48h: inconclusive; Cycloheximide cs: inactive

Results for Cc1ccccc1SCC(=O)NC1CCOC1=O (stereo not drawn) ?
Shiga inhibitor: inactive; LASV entry inh: inactive; Pf growth 96h: inactive; MARV entry inh: inactive; Pf growth 48h: inactive; Cycloheximide cs: inactive

How did O=C(Cn1ncc2c3ccccc3n(Cc3ccc(Cl)cc3)c2c1=O)NCCC1=CCCCC1 do in these assays?
LASV entry inh: inactive; MARV entry inh: inactive

Results for CN(C)c1ccc(NC(=O)C2C3C=CC(C3)C2C(=O)O)cc1 (stereo not drawn) ?
Shiga inhibitor: 66; Pf growth 96h: inconclusive; Pf growth 48h: 2.6µM; Cycloheximide cs: 20

How did CCC1=Nc2cc(C(=O)NCCN3CCOCC3)ccc2Sc2ccc(C)cc21 do in these assays?
Shiga inhibitor: inactive; Pf growth 96h: inactive; Pf growth 48h: inconclusive; Cycloheximide cs: inactive

What do the screens show for `Cc1nn(Cc2c(F)cccc2Cl)c(=O)c2ccccc12`?
Shiga inhibitor: inactive; LASV entry inh: inactive; Pf growth 96h: inactive; MARV entry inh: inactive; Pf growth 48h: inactive; Cycloheximide cs: inactive

Results for CCOC(=O)C1C(=O)C=C(Nc2ccccc2F)CC1c1ccccc1 (stereo not drawn) ?
Shiga inhibitor: 53.5; LASV entry inh: inactive; Pf growth 96h: inactive; MARV entry inh: inconclusive; Pf growth 48h: inactive; Cycloheximide cs: 46.4

How did CC(C)C[C@@]12C(=O)N(c3cccc(F)c3)C(=O)N1[C@H](c1ccc(Cl)cc1)[C@@H]1C(=O)N(C3CCCCC3)C(=O)[C@@H]12 do in these assays?
Pf growth 96h: 4.7µM; Pf growth 48h: 2.9µM

What do the screens show for `COc1ccc(C2=NN(C(=O)CSc3nc4ncc(Cl)cc4[nH]3)C(c3ccco3)C2)cc1` (stereo not drawn)?
Shiga inhibitor: inactive; LASV entry inh: inactive; Pf growth 96h: inconclusive; MARV entry inh: inactive; Pf growth 48h: inconclusive; Cycloheximide cs: 21

Results for O=[N+]([O-])c1ccccc1OCCOc1ccccc1[N+](=O)[O-] ?
Shiga inhibitor: 50; LASV entry inh: inactive; Pf growth 96h: inactive; MARV entry inh: inconclusive; Pf growth 48h: inactive; Cycloheximide cs: 18

What do the screens show for `Cc1ccccc1CSc1nncn1N`?
Shiga inhibitor: inactive; LASV entry inh: inactive; MARV entry inh: inactive; Pf growth 48h: inactive; Cycloheximide cs: inactive

Results for CC(=O)c1ccccc1OCCOc1ccccc1C(C)=O ?
Shiga inhibitor: inactive; Pf growth 96h: inconclusive; Pf growth 48h: inconclusive; Cycloheximide cs: inactive

What do the screens show for `CN(C)S(=O)(=O)c1cccc(NC(=S)NC(=O)C2CCCCC2)c1`?
Shiga inhibitor: 67; LASV entry inh: inconclusive; Pf growth 96h: inactive; MARV entry inh: inactive; Pf growth 48h: inactive; Cycloheximide cs: 41

What do the screens show for `COCc1c(C(=O)N2CCN(S(=O)(=O)c3ccccc3Cl)CC2)oc2ccccc12`?
Pf growth 96h: inconclusive; Pf growth 48h: 12µM

Results for CCCCN1C(=O)C2(NNc3ccccc3O2)c2ccccc21 (stereo not drawn) ?
Shiga inhibitor: 62.4; LASV entry inh: inactive; MARV entry inh: inconclusive; Pf growth 48h: 10.4µM; Cycloheximide cs: 46.8

What do the screens show for `CC(Nc1cccc2ccccc12)C(=O)N/N=C/c1ccccn1` (stereo not drawn)?
Shiga inhibitor: inactive; LASV entry inh: inactive; Pf growth 96h: inconclusive; MARV entry inh: inactive; Cycloheximide cs: inactive

What do the screens show for `COC(=O)C1=C(c2ccc(F)cc2F)C[C@@H]2CC[C@H]1N2C(=O)NCC1CC1`?
Pf growth 96h: inactive; Pf growth 48h: inactive

What do the screens show for `CCC(C)/C(C)=N/NC(=O)CSc1nc2ccccc2[nH]1` (stereo not drawn)?
Shiga inhibitor: 67; LASV entry inh: inactive; Pf growth 96h: inactive; MARV entry inh: inactive; Pf growth 48h: inactive; Cycloheximide cs: inactive

Results for CCCCN(CCCC)c1ncnc2nc[nH]c12 ?
Shiga inhibitor: inactive; Pf growth 96h: inactive; Pf growth 48h: inactive; Cycloheximide cs: inactive

Results for CC(=O)C1=C(O)CC(C)(C)CC1=NCCc1nc2ccccc2[nH]1 ?
Shiga inhibitor: inactive; LASV entry inh: inactive; Pf growth 96h: inconclusive; MARV entry inh: inactive; Pf growth 48h: inactive; Cycloheximide cs: inactive

Results for O=C(/C=C/c1cc(Br)ccc1O)c1ccco1 ?
Shiga inhibitor: inactive; Pf growth 96h: inactive; Pf growth 48h: inactive; Cycloheximide cs: inactive

What do the screens show for `O=C(COc1cccnc1[N+](=O)[O-])N1CCN(C(=O)c2ccco2)CC1`?
Shiga inhibitor: inactive; LASV entry inh: inconclusive; Pf growth 96h: inactive; MARV entry inh: inactive; Pf growth 48h: inactive; Cycloheximide cs: inactive

What do the screens show for `NC(=O)C1CCCN(Cc2ccc3ccccc3c2)C1` (stereo not drawn)?
Shiga inhibitor: inactive; Pf growth 96h: 2.6µM; Pf growth 48h: inconclusive; Cycloheximide cs: inactive

Results for COC(=O)c1ccc(CSc2cc(C)c3cccc(C)c3n2)o1 ?
Shiga inhibitor: inactive; LASV entry inh: inconclusive; Pf growth 96h: inconclusive; MARV entry inh: inactive; Pf growth 48h: inactive; Cycloheximide cs: inactive

Results for Cc1nnc(NC(=O)CC(NC(=O)C(F)(F)F)c2ccccc2)s1 (stereo not drawn) ?
Shiga inhibitor: inactive; LASV entry inh: inactive; Pf growth 96h: inactive; MARV entry inh: inactive; Pf growth 48h: inactive; Cycloheximide cs: inactive

How did O=C(Nc1nc2ccc(S(=O)(=O)N3CCOCC3)cc2s1)c1cccs1 do in these assays?
Shiga inhibitor: 39; LASV entry inh: inactive; Pf growth 96h: inconclusive; MARV entry inh: inconclusive; Pf growth 48h: inactive; Cycloheximide cs: 18

Results for CC1Sc2ccc(Cl)cc2-c2nc(N)ncc21 (stereo not drawn) ?
Shiga inhibitor: inactive; LASV entry inh: inactive; Pf growth 96h: inactive; MARV entry inh: inactive; Pf growth 48h: inactive; Cycloheximide cs: inactive

Results for Cn1c(SC2CCCCC2=O)nnc1-c1ccccc1F (stereo not drawn) ?
Shiga inhibitor: inactive; LASV entry inh: inactive; Pf growth 96h: inactive; MARV entry inh: inactive; Pf growth 48h: inactive; Cycloheximide cs: inactive

Results for CCOC(=O)C(C)Sc1nc(-c2ccccn2)ncc1OC (stereo not drawn) ?
Shiga inhibitor: inactive; LASV entry inh: inactive; Pf growth 96h: 3.3µM; MARV entry inh: inconclusive; Pf growth 48h: 13µM; Cycloheximide cs: inactive

Results for NC(=O)Cn1nc([N+](=O)[O-])nc1Oc1ccccc1C(=O)N1CCOCC1 ?
Shiga inhibitor: inactive; Pf growth 96h: inactive; MARV entry inh: inactive; Pf growth 48h: inactive; Cycloheximide cs: inactive

Results for O=C(CSCc1nc2ccccc2[nH]1)Nc1ccccc1 ?
Shiga inhibitor: inactive; LASV entry inh: inactive; Pf growth 96h: inconclusive; MARV entry inh: inactive; Pf growth 48h: inactive; Cycloheximide cs: inactive

Results for C/C(N=Nc1nc2ccccc2s1)=N\Nc1ccccc1O ?
Shiga inhibitor: inactive; Pf growth 96h: inactive; Pf growth 48h: 2.6µM; Cycloheximide cs: inactive

High-throughput results as filed in PubChem.
